An excerpt weighted towards active compounds, which were near 5.7% of everything screened.
Myeloid diff 2: compounds promoting myeloid differentiation. ER-HoxA9 myeloid progenitors, lysozyme-GFP differentiation, flow cytometry. calls only at 10 µM. 1% of 360,000 active. AID 624256;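 active = normalized GFP-positive differentiation at or above the plate's own cutoff, the solvent-only control mean plus 3 SD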;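 also: cells exposed to compound for four days before flow analysis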
rCAG RNA binder: binds r(CAG) RNA repeats; AID 651821; r(CAG) RNA repeat, TO-PRO-1 dye displacement fluorescence; inhibition, % at 3 µM; 1.3% of 370,000 active;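 active = inhibition above the plate cutoff, the mean of all test compounds on that plate plus 3 SD, cut at about 35% in these data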;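 also: higher means more dye released from RNA so lower well fluorescence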
FAS TE block: blocks the thioesterase domain of human fatty acid synthase; P49327; inhibition, % at 15 µM; 0.67% of 360,000 active; recombinant FAS-TE, OMFH fluorogenic substrate, fluorescence endpoint;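 active = compounds whose normalised, plate-corrected inhibition of enzyme fluorescence in the single-dose primary screen is 50% or more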
Target sequence (P49327 whole entry, looked up, the tested form may be a part): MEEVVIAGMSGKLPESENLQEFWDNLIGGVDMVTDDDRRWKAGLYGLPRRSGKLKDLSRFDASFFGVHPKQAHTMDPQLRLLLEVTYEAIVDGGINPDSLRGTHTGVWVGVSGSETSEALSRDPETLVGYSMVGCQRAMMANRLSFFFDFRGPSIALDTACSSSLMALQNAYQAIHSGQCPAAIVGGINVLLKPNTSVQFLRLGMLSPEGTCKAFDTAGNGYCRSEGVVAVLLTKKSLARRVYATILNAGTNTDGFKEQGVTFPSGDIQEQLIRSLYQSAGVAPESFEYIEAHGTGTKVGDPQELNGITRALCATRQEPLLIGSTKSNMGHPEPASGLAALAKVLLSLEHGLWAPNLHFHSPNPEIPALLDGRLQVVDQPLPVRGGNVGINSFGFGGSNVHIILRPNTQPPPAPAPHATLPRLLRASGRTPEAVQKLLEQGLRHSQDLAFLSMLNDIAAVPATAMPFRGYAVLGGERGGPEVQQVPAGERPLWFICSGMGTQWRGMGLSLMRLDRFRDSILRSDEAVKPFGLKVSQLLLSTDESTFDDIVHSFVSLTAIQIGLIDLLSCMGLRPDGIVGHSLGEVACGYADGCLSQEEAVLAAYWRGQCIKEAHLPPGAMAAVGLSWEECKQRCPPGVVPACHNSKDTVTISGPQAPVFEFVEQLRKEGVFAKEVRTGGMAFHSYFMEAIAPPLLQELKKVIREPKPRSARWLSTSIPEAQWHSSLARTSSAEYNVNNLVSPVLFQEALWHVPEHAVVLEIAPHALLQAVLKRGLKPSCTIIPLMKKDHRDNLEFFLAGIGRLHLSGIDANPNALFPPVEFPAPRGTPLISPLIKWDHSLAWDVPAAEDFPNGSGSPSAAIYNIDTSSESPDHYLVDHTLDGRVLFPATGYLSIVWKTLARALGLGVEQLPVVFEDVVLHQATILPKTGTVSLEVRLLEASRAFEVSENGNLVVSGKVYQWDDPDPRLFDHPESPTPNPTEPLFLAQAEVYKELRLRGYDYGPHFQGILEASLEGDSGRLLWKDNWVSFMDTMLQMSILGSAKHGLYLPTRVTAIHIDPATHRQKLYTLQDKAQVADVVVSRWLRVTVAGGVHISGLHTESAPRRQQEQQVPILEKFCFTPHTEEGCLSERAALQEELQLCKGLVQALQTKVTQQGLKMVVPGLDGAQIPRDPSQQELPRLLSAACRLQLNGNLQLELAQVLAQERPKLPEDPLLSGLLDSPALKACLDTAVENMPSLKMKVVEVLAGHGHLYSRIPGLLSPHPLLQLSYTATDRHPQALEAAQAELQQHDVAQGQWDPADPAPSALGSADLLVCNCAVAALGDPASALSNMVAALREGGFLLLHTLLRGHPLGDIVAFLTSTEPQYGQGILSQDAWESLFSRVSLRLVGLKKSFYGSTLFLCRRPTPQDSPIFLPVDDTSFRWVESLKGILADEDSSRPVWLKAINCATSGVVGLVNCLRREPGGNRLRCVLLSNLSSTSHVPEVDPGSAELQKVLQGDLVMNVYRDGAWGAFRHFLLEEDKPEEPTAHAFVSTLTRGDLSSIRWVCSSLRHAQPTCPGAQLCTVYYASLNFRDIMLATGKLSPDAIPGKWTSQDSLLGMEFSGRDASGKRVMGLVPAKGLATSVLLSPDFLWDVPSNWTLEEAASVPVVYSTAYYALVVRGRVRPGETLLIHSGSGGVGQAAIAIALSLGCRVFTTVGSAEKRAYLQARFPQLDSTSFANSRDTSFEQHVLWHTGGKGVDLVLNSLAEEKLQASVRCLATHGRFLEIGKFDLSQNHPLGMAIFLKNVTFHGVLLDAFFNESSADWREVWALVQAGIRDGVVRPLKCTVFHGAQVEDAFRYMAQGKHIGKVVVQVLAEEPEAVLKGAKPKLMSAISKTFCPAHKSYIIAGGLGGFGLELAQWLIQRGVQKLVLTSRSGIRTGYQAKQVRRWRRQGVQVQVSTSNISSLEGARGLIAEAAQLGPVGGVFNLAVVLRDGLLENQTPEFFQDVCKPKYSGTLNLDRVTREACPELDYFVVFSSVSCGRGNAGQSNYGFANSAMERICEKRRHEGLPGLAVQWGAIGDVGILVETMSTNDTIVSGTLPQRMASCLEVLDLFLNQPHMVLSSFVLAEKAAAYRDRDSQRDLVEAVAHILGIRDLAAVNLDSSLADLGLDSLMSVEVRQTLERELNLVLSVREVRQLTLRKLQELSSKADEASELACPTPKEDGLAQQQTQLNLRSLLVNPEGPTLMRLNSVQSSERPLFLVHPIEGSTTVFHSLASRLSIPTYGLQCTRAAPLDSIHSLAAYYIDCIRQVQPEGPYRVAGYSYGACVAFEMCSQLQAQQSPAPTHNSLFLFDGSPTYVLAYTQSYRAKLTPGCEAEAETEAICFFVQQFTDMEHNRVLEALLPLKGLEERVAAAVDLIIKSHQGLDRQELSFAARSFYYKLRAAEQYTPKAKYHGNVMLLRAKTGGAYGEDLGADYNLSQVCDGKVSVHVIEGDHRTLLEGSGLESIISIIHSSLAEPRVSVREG
GRIN3A LBD mod: modulates the human NR3A ligand-binding domain | NR3A LBD differential scanning fluorimetry, Tm shift; 0% = protein alone, 100% = glycine-bound protein | Tm shift relative to glycine control, % at 25 µM | 2.5% of 340,000 active | AID 1259313;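 active = melting temperature shift of at least 10% of the positive control shift, at one fixed dose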
MPTP inh: inhibitors of mitochondrial permeability transition pore; inhibition, % at 10 µM; isolated mouse mitochondria, Ca2+ swelling absorbance, 30 min; 1.4% of 360,000 active;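 active = inhibition of 50% or more, scaled per plate between neutral and stimulator controls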
Large screens that a line does not name were inactive.

CC1=CC2=NC(=O)/C(=C\c3cc(C)n(-c4ccc(F)cc4)c3C)C(=N)N2O1	none
COc1cc(C2CC=C(C(=O)O)C(c3ccccc3F)N2S(=O)(=O)c2ccc(C)cc2)cc(OC)c1OC (stereo not given)	none (no result: Myeloid diff 2, FAS TE block, GRIN3A LBD mod, MPTP inh)
O=C(N/N=C/c1ccc(Cl)cc1)c1cc2c(s1)-c1ccccc1CC2	GRIN3A LBD mod 11.8
N#Cc1c(NC(=O)C2CC=CCC2C(=O)O)sc2c1CCCCCC2 (stereo not given)	none
Cn1c(O)c(N=NC(=S)Nc2ccccc2F)c2cc(S(=O)(=O)N3CCOCC3)ccc21	none
OC[C@@H]1[C@@H](c2ccc(F)cc2)C(c2cccc(Cl)c2)=NN1c1ccccc1	GRIN3A LBD mod 27
Cn1c(=O)[nH]c(=O)c2c1nc(Br)n2CCCO	Myeloid diff 2 active
COC(=O)c1c(NC(=O)Cc2ccccc2)sc(C)c1C	none
CCOCCCNS(=O)(=O)c1ccc(NC(=O)c2ccc(OC)c([N+](=O)[O-])c2)cc1	GRIN3A LBD mod 17
O=C(NCCc1ccccc1)c1ccc(NC(=O)C2CC2)cc1	none
CS(=O)(=O)c1ccc2nc(NC(=O)c3cc4ccccc4o3)sc2c1	GRIN3A LBD mod 26.4
O=C(Nc1ccc(-c2cn3c(n2)SCC3)cc1)c1ccc2ccccc2n1	GRIN3A LBD mod 21.5 (no result: Myeloid diff 2)
CCC(C(=O)Nc1ccccc1N1CCCC1)c1cccc(Cl)c1 (stereo not given)	none (no result: Myeloid diff 2, FAS TE block, GRIN3A LBD mod, MPTP inh)
COC(=O)[C@]12C[C@H](CC(=O)NCc3ccc(C)o3)C(=O)N(Cc3ccco3)C1=C[C@H](C1CCCC1)O[C@@H]2C	none (no result: Myeloid diff 2, FAS TE block, GRIN3A LBD mod, MPTP inh)
CCCNC(=O)c1ccc(N2CCC3(CC2)CC(c2ccccc2)=NO3)c(NC(=O)c2ccccc2)c1	Myeloid diff 2 active
COc1ccc(C(=O)Nc2ccc(NC(=O)c3cccs3)c(OC)c2)cc1Cl	GRIN3A LBD mod 33
CCOC(=O)c1sc(NC(=O)c2ccc(S(=O)(=O)N3CCOCC3)cc2)cc1C	GRIN3A LBD mod 20.4
Cc1ccc(N(C)C(=O)C2CCN(S(=O)(=O)c3ccc4c(c3)oc(=O)n4C)CC2)cc1	none
Cc1sc(NC(=O)c2ccccc2)c(C(=O)c2ccccc2)c1C	none
COc1ccc(NC(=S)NC(=O)c2ccccc2Cl)cc1	none
OC(c1ccccc1)(c1ccccc1)C1CCN(CCCOc2ccc(C(F)(F)F)cc2)CC1	none (no result: Myeloid diff 2, FAS TE block, GRIN3A LBD mod, MPTP inh)
COC(=O)c1ccc(NC(=O)CNc2ccccc2)cc1	GRIN3A LBD mod 42
O=C1OC(c2ccccc2)=N/C1=C\C=C\c1ccco1	GRIN3A LBD mod 20
COc1ccccc1NC(=O)CN1CCN(c2ccccc2F)CC1	none
CCCC(=O)N1N=C(c2ccccc2)CC1c1cn(C)c2ccccc12 (stereo not given)	GRIN3A LBD mod 15
Cc1c(NC(=S)/C=C2\N(C)c3ccccc3C2(C)C)c(=O)n(-c2ccccc2)n1C	Myeloid diff 2 active
CC1N=C(SCC(=O)c2ccc(F)cc2)N2C(C)N=C(SCC(=O)c3ccc(F)cc3)N12 (stereo not given)	none (no result: GRIN3A LBD mod)
Cc1ccccc1OCc1nnc(SCC(=O)O)n1-c1cccc(Cl)c1	none
O=C(CSc1ncnc2c1cnn2-c1ccc(F)cc1)NC1CCCC1	none
COc1ccc(-c2c(C(=O)c3ccc(Br)cc3)[nH]c(N)c2C(=O)c2ccccc2)cc1OC	Myeloid diff 2 active (no result: GRIN3A LBD mod)
C[C@@H]1COc2cc(NCCCN3CCOCC3)ccc2S(=O)(=O)N1	none (no result: Myeloid diff 2, FAS TE block, GRIN3A LBD mod, MPTP inh)
Cc1ccc(NC(=S)NC(NC(=O)c2ccco2)C(Cl)(Cl)Cl)cc1 (stereo not given)	none
Cc1ccccc1NC(=O)C(=O)N/N=C/c1cccc(Br)c1	GRIN3A LBD mod 34
COC(=O)[C@H]1[C@@H](C)N(Cc2ccccc2)C(=O)N[C@H]1c1cccc(C(F)(F)F)c1	Myeloid diff 2 active
CCNc1c([N+](=O)[O-])c(=O)oc2ccccc12	none
Cn1cc(S(=O)(=O)NC[C@H]2O[C@@H](n3cnc4c(N)ncnc43)[C@H](O)[C@@H]2O)cn1	Myeloid diff 2 active
C/C(=N/NC(=O)c1ccc(O)cc1)c1cccc([N+](=O)[O-])c1	GRIN3A LBD mod 209.4
CCOC(=O)c1ccc2nc(NC(=O)c3ccco3)sc2c1	GRIN3A LBD mod 16
Cc1cc(C)nc(NC(=O)c2ccc(COc3ccccc3Cl)cc2)c1	none
Cc1ccc2cc3c(N)c(C(=O)Nc4c(C)[nH]c(=O)[nH]c4=O)sc3nc2c1	none
CC1CCc2c(sc(NC(=O)c3ccccc3C(=O)O)c2C#N)C1 (stereo not given)	none
Nc1nc(-c2ccccc2)ns1	GRIN3A LBD mod 13
CCOc1ccc(CC(=O)NNC(=S)Nc2ccccc2)cc1Br	GRIN3A LBD mod 13
Nn1c(SCC(=O)Nc2nccs2)nnc1-c1cc(-c2ccc(F)cc2)n[nH]1	none (no result: Myeloid diff 2, FAS TE block, GRIN3A LBD mod, MPTP inh)
Cc1ccc(C(=O)CCC(=O)NCc2ccccc2)cc1	GRIN3A LBD mod 51.1
COc1ccc(/C=C2\SC(=S)N(Cc3cccnc3)C2=O)cc1C	none
COc1ccc2c(c1)oc(=O)c1c3ccccc3[nH]c21	GRIN3A LBD mod 21
COC(=O)C1=C(C)N(Cc2ccccc2C(F)(F)F)C(=NCc2cccc(C(F)(F)F)c2)NC1c1ccc(F)cc1 (stereo not given)	none (no result: Myeloid diff 2, FAS TE block, GRIN3A LBD mod, MPTP inh)
CC(NC(=O)C1CCCN1C(=O)OC(C)(C)C)C(=O)OCc1ccccc1 (stereo not given)	none (no result: GRIN3A LBD mod)
CC(=O)Nc1ccc(NC(=O)c2cc(-c3ccc(C)c(C)c3O)n[nH]2)cc1	GRIN3A LBD mod 39
O=C(NCCCN1CCCC1=O)c1cccc(NS(=O)(=O)c2ccc(Br)cc2)c1	none
CCCCCCCCN1C(=O)[C@@H](CC(=O)N2CCCC2)C[C@@]2(C(=O)OC)C1=C[C@H](C(C)(C)C)O[C@@H]2C	none (no result: Myeloid diff 2, FAS TE block, GRIN3A LBD mod, MPTP inh)
CCOc1ccc(CN2C(=O)c3ccccc3C2=O)cc1C(=O)Nc1nnc(SCC)s1	none
COc1cc(C)cc(C(=O)C=Cc2ccccc2)c1O	Myeloid diff 2 inconclusive, GRIN3A LBD mod 17
O=C(NCCn1cc(SCc2ccc(F)cc2)c2ccccc21)c1ccccc1F	Myeloid diff 2 active (no result: rCAG RNA binder)
CCc1nnc(NC(=O)c2cc(-c3ccccc3)nn2-c2ccccc2)s1	none
COC(=O)c1nc(NC(=S)NC(=O)c2cccs2)sc1C	none
CC(C)CNC(=O)OCc1cn(Cc2c(F)cccc2F)nn1	none (no result: Myeloid diff 2, FAS TE block, GRIN3A LBD mod, MPTP inh)
COCC(=O)Nc1ccc2c(c1)C(=O)N(C)[C@@H]1CC[C@@H](CC(=O)OC)O[C@H]1CO2	none (no result: Myeloid diff 2, FAS TE block, GRIN3A LBD mod, MPTP inh)
CCOC(=O)C1CCN(C(=O)COC(=O)/C=C/c2cccc(OC)c2OC)CC1	GRIN3A LBD mod 14.7
COc1ccc(C(=O)Nc2ccc(NC(=O)c3cccs3)cc2)cc1Cl	GRIN3A LBD mod 34
CCOC(=O)c1c(C)[nH]c2ccc(O)cc12	GRIN3A LBD mod 26.2
Nc1nc2ccc(N3CCOCC3)cc2s1	GRIN3A LBD mod 11.7
CCCC(=NCc1ccccc1)C1=C(O)C(C(=O)OC)C(C)(C)CC1=O (stereo not given)	none
CCN(CC)S(=O)(=O)c1ccc2oc(C(=O)O)c(C)c2c1	GRIN3A LBD mod 12.8
Cc1cccn2c(=O)c3cc(S(=O)(=O)c4ccccc4)c(=N)n(Cc4cccnc4)c3nc12	none
CNCc1ccccc1Sc1ccc(OC)cc1	none
Cc1ccccc1NC(=O)CSc1nc(Nc2ccccc2)nc(N2CCOCC2)n1	none
CCCCNC(=O)C1C(c2ccccc2)=Nc2ccccc2N1C(=O)c1ccc(C)cc1 (stereo not given)	none (no result: FAS TE block, GRIN3A LBD mod)
